# Source: PubChem (The Scripps Research Institute Molecular Screening Center)
# The full list was thinned out, with hits kept by preference.
# TbREL1 primary: TbREL1 inhibition, primary screen; TbREL1 RNA ligation, FRET fluorescence; inhibition, % at 9.66 µM; 0.49% of 89,000 active; AID 1117264;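 active = inhibition above the mean inhibition across all screened compounds plus 3 SD, cut at about 11% in these data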;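 also: 0% = plate median of test wells and 100% = NSC42067 control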
# Target sequence (P86926 whole entry, looked up): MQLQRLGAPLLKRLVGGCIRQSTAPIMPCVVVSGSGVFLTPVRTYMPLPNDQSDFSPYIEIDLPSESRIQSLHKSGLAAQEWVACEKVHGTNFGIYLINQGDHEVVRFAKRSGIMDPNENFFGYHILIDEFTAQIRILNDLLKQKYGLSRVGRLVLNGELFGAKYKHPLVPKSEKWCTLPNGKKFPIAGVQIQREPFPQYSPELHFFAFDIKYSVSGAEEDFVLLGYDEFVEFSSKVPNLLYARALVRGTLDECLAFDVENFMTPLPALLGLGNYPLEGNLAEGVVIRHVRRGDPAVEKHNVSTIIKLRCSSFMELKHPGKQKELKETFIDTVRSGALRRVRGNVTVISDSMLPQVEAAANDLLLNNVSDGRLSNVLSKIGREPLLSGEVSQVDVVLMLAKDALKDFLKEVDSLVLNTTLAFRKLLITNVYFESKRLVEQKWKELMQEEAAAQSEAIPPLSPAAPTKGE
# TbREL1 confirm: TbREL1 inhibition, confirmation; shares compounds with TbREL1 primary; TbREL1 RNA ligation, FRET fluorescence; inhibition, % at 9.66 µM; 37% of 390 active;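 active = mean inhibition across replicates above a set limit taken from the earlier primary screen, cut at about 11% in these data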;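 also: 0% = REL1 with substrate and DMSO and 100% = REL1 plus control inhibitor NSC42067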
# Starred values were filed as active, the others as inactive.
SMILES,TbREL1 primary,others
Cc1ccc(NC(=O)CCS(=O)(=O)c2ccccc2)cc1C,-2,
CCCCCOc1ccc(C(=O)Nc2ccc(S(=O)(=O)Nc3cc(C)on3)cc2)cc1,-2,
CC(C)C[C@H](NC1(C(=O)NC2CCCCC2)CCOCC1)C(=O)NCC(c1ccccc1)c1ccccc1,9,
CCCSc1nnc(-c2ccco2)n1C,0,
CCN(C(=O)COC(=O)c1cc([N+](=O)[O-])ccc1N1CCCCC1)C1CCS(=O)(=O)C1 (configuration not stated),11*,TbREL1 confirm=2
O=C(CCCN1C(=O)/C(=C\c2ccccc2)SC1=S)Nc1ccc(O)cc1,-1,
CCCCN(C)C(=O)c1ccc(Nc2nc(C(N)Cc3ccc(C(F)(F)F)cc3)cs2)nc1 (configuration not stated),17*,TbREL1 confirm=13*
C#CCOCCOCCOCCNc1nc(N2CCN(C(=O)[C@H]([C@@H](C)CC)n3cc([C@@H](N)CC(C)C)nn3)CC2)nc(N2CCN(C(=O)[C@H](Cc3ccc(O)cc3)n3cc([C@@H](N)CC(C)C)nn3)CC2)n1,5,
COc1ccc(Cn2c(C)nc3c(c2=O)c2nc4ccccc4nc2n3Cc2ccco2)cc1,11*,
COc1ccc(C2C(C(=O)Nc3cc(Cl)ccc3F)CCC(=O)N2c2ccc(OC)cc2)cc1 (configuration not stated),0,
O=C1/C(=C\c2ccco2)SC(=S)N1c1ccccc1,9,
N#Cc1cnc(SCC(=O)c2ccccc2)nc1N,-2,
COC(=O)C1=C(C)N(Cc2ccccc2C(F)(F)F)C(=NCc2cccc(C(F)(F)F)c2)NC1c1ccc(C(F)(F)F)cc1 (configuration not stated),18*,TbREL1 confirm=20*
CC(C)(C)c1ccc(-c2nnc(SCC(=O)Nc3ccc4c(c3)OCCO4)n2-c2ccc(Cl)cc2)cc1,4,
CN1C2=N[C@@H](c3ccc4c(c3)OCO4)CC(=O)N2/C(=C\c2ccccc2)[C@H]1c1ccccc1,-7,
O=C(Nc1ccc(F)cc1)OCc1cn(Cc2cccc(F)c2)nn1,0,
Cc1ccc(-n2c(-c3ccccc3)n[nH]c2=S)cc1,-5,
COC(=O)C1=C(C)N(Cc2ccc(Cl)cc2)C(=S)NC1c1cccc(Br)c1 (configuration not stated),-3,
CC1(c2ccccc2)CC(=O)N(c2ccc(NC(=O)c3ccccn3)cc2Cl)C1=O (configuration not stated),0,
CCN1CCN(CCOCCOc2ccccc2)CC1,4,
CC(Nc1cc(N2CCNCC2)ccc1[N+](=O)[O-])c1ccccc1 (configuration not stated),4,
S=C(Nc1ccccc1I)OC1CCC12CCC(c1ccccc1)CC2 (configuration not stated),5,
COCCN(C(=O)COC(=O)C1=COCCO1)c1c(N)n(Cc2ccccc2)c(=O)[nH]c1=O,1,
O=C(N/N=C/c1ccc(OC(=O)c2cccc(Br)c2)cc1)c1cccnc1,0,
Cc1nc2cc(C(F)(F)F)ccc2n1CCNc1nc(-c2ccc([N+](=O)[O-])c(Cl)c2)cs1,0,
SMILES,TbREL1 primary,others
CC1=NN(c2ccccc2)C(=O)/C1=C\c1cc(C)n(C)c1C,-10,
CC1(C)CC(=O)N(CC(=O)N2CCN(c3ccc(F)cc3)CC2)c2ccccc2S1(=O)=O,0,
CCCNC(=O)C(=O)NCCC1=CCCCC1,1,
COCCCNC(=O)C1CCN(S(=O)(=O)c2ccc3[nH]c(=O)oc3c2)CC1,19*,TbREL1 confirm=24*
N#Cc1ccccc1S(=O)(=O)N1CCN(CC(O)CN2CCOCC2)CC1 (configuration not stated),20*,TbREL1 confirm=11
CC(=O)Nc1sc2c(c1-c1nc3ccccc3s1)CCOC2,0,
Cc1ccccc1CS(=O)(=O)Cc1ccc(C(=O)Nc2ccc(F)cc2)o1,-1,
COC(=O)C1=C(C)N(C)C(=NCc2ccccc2C(F)(F)F)NC1c1ccc(C(F)(F)F)cc1 (configuration not stated),12*,TbREL1 confirm=10
O=C(N/N=C/c1sc(N2CCOCC2)nc1-c1ccccc1)c1ccccc1O,3,
CC[C@@]1(c2ccc(C)cc2)C(=O)N(C(=O)OC(C)C)N1C(=O)OC(C)C,0,
O=C(/C=C/c1cccnc1)c1ccc([N+](=O)[O-])cc1,11*,TbREL1 confirm=11
Oc1ccc2ccccc2c1C=Nn1c(-c2n[nH]c3c2CCC3)n[nH]c1=S,-2,
COc1ccc(Br)cc1CNc1ccc(O)cc1,24*,
CCOC(=O)c1cc2c(C)n(-c3ccc(N(C)C)cc3)c(C)c2cc(C(=O)OCC)c1=O,-1,
Cc1ccc2c(c1)-c1c(cnn1CC(=O)NCCc1ccc(Cl)cc1)CO2,0,
COC(=O)C[C@@H]1CC[C@@H]2[C@@H](COc3ccc(NC(=O)Nc4ccc(F)cc4)cc3C(=O)N2C)O1,-2,
O=c1c2c3c(sc2nc2n1CCCCC2)CCC3,4,
COC(=O)C1=C(C)N(Cc2ccccc2)C(=NCCc2c[nH]c3ccccc23)N[C@H]1c1cccc(F)c1,4,
CCCCCCOC(=O)CCn1[nH]c(=O)c2ccccc2c1=O,2,
Cc1ccc(NC(=O)OCCN2CCN(Cc3ccccc3)CCC2=O)cc1C,12*,TbREL1 confirm=0
CCN(CC)c1ccc(C=Nn2c(-c3ccc(F)cc3)n[nH]c2=S)c(O)c1,-6,
O=C(NCC(c1ccccc1)c1ccccc1)[C@H](Cc1c[nH]c2ccccc12)NC1(C(=O)NC2CCCCC2)CCN(Cc2ccccc2)CC1,-4,
COC(=O)C1=C(C)N(Cc2ccc(Cl)cc2)C(=S)NC1c1ccc(F)cc1 (configuration not stated),-5,
COC(=O)[C@]12C[C@H](CC(=O)NCCC(C)C)C(=O)N(Cc3cccc4ccccc34)C1=C[C@H](COCc1ccccc1)O[C@@H]2C,-3,
CCCOc1ccc(-c2cc(C(C)=O)c3n(c2=O)CCC3)cc1,2,
SMILES,TbREL1 primary,others
O=C(CN1CCCCC1)Nc1ccc(S(=O)(=O)N2CCCCCC2)cc1,-3,
CC1CCN(c2ccc(C(=O)O)cc2NS(=O)(=O)c2ccccc2[N+](=O)[O-])CC1,-4,
Cc1cc(C(N)=O)c2ccccc2n1,4,
CNc1nc(N)c([N+](=O)[O-])c(Nc2cccc(Br)c2)n1,0,
CCN(Cc1ccccc1)C(=O)CCCN1C(=O)COc2ccc(C)cc21,-3,
COc1ccc(CN2C(=O)[C@]3(NCCc4c3[nH]c3ccc(OC)cc43)c3cc(Br)ccc32)cc1,1,
CC(=O)c1cc(-c2cccc(CO)c2)c(=O)n2c1CCC2,11*,TbREL1 confirm=0
Cc1ccc2nsnc2c1NC(=O)CCl,11*,TbREL1 confirm=4
O=c1c(-c2ccc(O)cc2)coc2cc(OC3OC(CO)C(O)C(O)C3O)cc(O)c12 (configuration not stated),0,
Cc1ccc(-c2cc(-c3nnc(SCC(=O)Nc4ccc(OCc5ccccc5)cc4)n3N)[nH]n2)cc1,0,
COc1ccc(OC)c(CN2C(=O)CSCC2(C)c2nnnn2C2CCCC2)c1 (configuration not stated),-1,
Cc1cnc(C)c(Nc2nc(C(N)Cc3ccc(Cl)cc3)cs2)n1 (configuration not stated),11*,TbREL1 confirm=10
N#Cc1ccccc1N1CCN(C(=O)C2CCN(c3ncnc4c3sc3cccc(F)c34)CC2)CC1,6,
CC(C)(C)c1csc(NC(=O)Cn2c(=O)oc3ccccc32)n1,6,
C/C(CC(=O)Nc1ccccn1)=N\NC(=O)c1ccccc1O,22*,TbREL1 confirm=5
CCC1CCCCN1S(=O)(=O)c1ccccc1[N+](=O)[O-] (configuration not stated),-2,
CCn1c(=Nc2ccc(N3CCOCC3)cc2)ccc2ccccc21,-1,
